In PMC5540273 (PLoS ONE, 2017):

Legend:
Settings in all cases: concentration: 1 μM, replicates: in singlicate; n = 1
[1] = system: T1, AMPK-alpha1
T1 construct: gene PRKAA1

[2] = system: T2, AMPK-alpha2
T2 construct: gene PRKAA2

[3] = system: ANKK1
[4] = system: T3, ARK5
T3 construct: gene NUAK1

[5] = system: T4, ASK1
T4 construct: gene MAP3K5

[6] = system: T5, ASK2
T5 construct: gene MAP3K6

[7] = system: AURKA
[8] = system: AURKB
[9] = system: AURKC
[10] = system: AXL
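Also: KINOMEscan kinase panel screen.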

Row | SMILES | %Inh [1] [%] | %Inh [2] [%] | %Inh [3] [%] | %Inh [4] [%] | %Inh [5] [%] | %Inh [6] [%] | %Inh [7] [%] | %Inh [8] [%] | %Inh [9] [%] | %Inh [10] [%]
1 | CN1c2ccc(-c3ccc(C(N)=O)cc3)cc2-c2[nH]ncc2S1(=O)=O | 0 | 0 | 0 | 0 | 0 | 0 | 0 | 21 | 0 | 5
2 | COc1ccc(Nc2nccc(-c3ccc(NC(=O)c4cc5cc(F)ccc5[nH]4)cc3)n2)cc1 [GSK1229496] | 0 | 0 | 0 | 0 | 2 | 0 | 0 | 5 | 0 | 0
3 | COc1cccc(NC(=O)Nc2ccc(C)c(-c3ccc(C(=O)Nc4ccncc4)cc3)c2)c1 [GSK1398474] | 0 | 13 | 10 | 20 | 2 | 0 | 14 | 0 | 40 | 25
4 | COc1ccc(CSc2nnc(-c3ccc4ncsc4c3)o2)cc1C(F)(F)F | 0 | 13 | 0 | 10 | 0 | 4 | 0 | 13 | 0 | 0
5 | Cn1cncc1-c1cc2c(Nc3ccc(OCc4ccccc4)cc3)ncnc2cn1 [GW281179] | 0 | 0 | 0 | 13 | 9 | 0 | 0 | 25 | 5 | 0
6 | Fc1ccc(-c2nc3n(c2-c2ccncc2)CCS3)cc1 [GI98581] | 14 | 0 | 0 | 0 | 5 | 13 | 0 | 0 | 43 | 6
7 | CC(C)c1ccc(O)cc1Nc1ccnc2ccc(C(F)(F)F)cc12 [GW482059] | 20 | 13 | 0 | 0 | 1 | 0 | 0 | 0 | 0 | 14
8 | FC(F)(F)c1ccccc1-c1cc(-c2c[nH]nc2-c2ccccn2)ccn1 [GW679396] | 0 | 25 | 0 | 0 | 10 | 0 | 44 | 0 | 16 | 0
9 | CCCCc1nn2ncccc2c1-c1ccnc(NC2CC2)n1 [GW684374] | 0 | 0 | 8 | 12 | 0 | 0 | 30 | 12 | 38 | 0
10 | COc1ccc2cc(-c3nc(-c4ccccc4C(C)C)[nH]c3-c3ccncc3)ccc2c1 [SB-660566] | 17 | 0 | 6 | 18 | 16 | 3 | 5 | 30 | 0 | 36
11 | O=C(Nc1n[nH]c2nc(-c3cccs3)c(Br)cc12)C1CC1 [SB-735297] | 0 | 8 | 9 | 0 | 2 | 13 | 0 | 31 | 6 | 28
12 | COc1cccc(C2=C(Nc3cc(Cl)c(O)c(Cl)c3)C(=O)NC2=O)c1 [SB-390767] | 8 | 0 | 0 | 26 | 4 | 7 | 0 | 0 | 8 | 0
13 | COC(=O)c1cccc(NC(=O)NC2CCN(c3ccnc(Nc4ccc(F)cc4)n3)C2)c1 (stereo not shown) [GSK1379725] | 0 | 0 | 0 | 0 | 0 | 1 | 0 | 39 | 34 | 6
14 | COc1cccc(CNC(=O)NC2CCN(c3ccnc(Nc4ccc(F)cc4)n3)C2)c1 (stereo not shown) [GSK1379723] | 0 | 12 | 0 | 24 | 0 | 9 | 11 | 37 | 49 | 6
15 | Nc1cccc(-c2ccc3c(N)n[nH]c3c2)n1 [GSK2192730] | 0 | 0 | 17 | 0 | 0 | 13 | 8 | 15 | 22 | 0
16 | Nc1nccc(-c2c(-c3ccc(F)cc3)ncn2C2CCN(Cc3ccccc3)CC2)n1 [SB-219980] | 0 | 3 | 59 | 15 | 0 | 0 | 21 | 22 | 0 | 9
17 | O=C(Nc1n[nH]c2nc(-c3ccco3)c(Br)cc12)C1CCN(Cc2ccccc2)C1.O=C(O)[C@H](O)[C@@H](O)C(=O)O (stereo not shown) [SB-742034] | 9 | 0 | 11 | 0 | 13 | 17 | 34 | 17 | 7 | 13

Row | SMILES | %Inh [1] [%] | %Inh [2] [%] | %Inh [3] [%] | %Inh [4] [%] | %Inh [5] [%] | %Inh [6] [%] | %Inh [7] [%] | %Inh [8] [%] | %Inh [9] [%] | %Inh [10] [%]
18 | CS(=O)(=O)CCNCc1nc(-c2ccc3ncnc(Nc4ccc5c(cnn5Cc5ccccc5)c4)c3c2)cs1.Cl.Cl [GW569716] | 0 | 0 | 0 | 0 | 0 | 0 | 32 | 29 | 0 | 0
19 | Fc1ccc(-c2nn3cccc(F)c3c2-c2ccncc2)cc1 [GW475620] | 42 | 19 | 0 | 16 | 8 | 0 | 0 | 45 | 46 | 3
20 | O=C1NC(=O)C(c2ccc(Cl)cc2)=C1Nc1cccc(Cl)c1 [SB-317651] | 0 | 0 | 0 | 0 | 3 | 0 | 0 | 35 | 0 | 20
21 | CCc1ccc(-c2ccc3c(c2)-c2n[nH]cc2S(=O)(=O)N3C)cc1 | 0 | 1 | 0 | 13 | 6 | 0 | 0 | 0 | 11 | 51
22 | COc1cc2ncnc(Nc3cccc(Br)c3)c2cc1OC.Cl [GI230329] | 0 | 0 | 8 | 17 | 0 | 6 | 6 | 0 | 6 | 10
23 | Cc1c(Cn2c3ccccc3n3c(=O)cc(N4CCOCC4)nc23)cccc1C(F)(F)F [GSK2306394] | 0 | 0 | 0 | 8 | 0 | 8 | 0 | 9 | 14 | 5
24 | CC(=O)c1cccc(NC(=O)NC2CCN(c3ccnc(Nc4ccc(F)cc4)n3)C2)c1 (stereo not shown) [GSK1379710] | 0 | 0 | 19 | 31 | 20 | 0 | 12 | 0 | 21 | 5
25 | NS(=O)(=O)c1cccc(N/C=C2\C(=O)Nc3ccc(S(=O)(=O)Cc4c(Cl)cccc4Cl)cc32)c1 [GSK398099] | 0 | 0 | 0 | 0 | 3 | 0 | 26 | 30 | 0 | 0
26 | COc1ccc(Nc2nccc(NCCNC(=O)Nc3cc(C)ccc3C)n2)cc1 [GSK1379899] | 0 | 0 | 0 | 0 | 0 | 0 | 0 | 14 | 36 | 4
27 | CS(=O)(=O)CCNCc1nc(-c2ccc3ncnc(Nc4ccc(OCc5ccccc5)c(Cl)c4)c3c2)cs1.Cl [GW582764] | 0 | 0 | 0 | 0 | 0 | 0 | 0 | 23 | 0 | 0
28 | Cc1nccc(-c2c(-c3ccc(F)cc3)ncn2CCCN2CCOCC2)n1.Cl [SB-282975] | 0 | 0 | 33 | 0 | 7 | 20 | 8 | 14 | 34 | 0
29 | CNc1cc(-c2ccc3c(N)n[nH]c3c2)nc(N)n1 [GSK2224810] | 0 | 0 | 10 | 0 | 0 | 0 | 4 | 0 | 10 | 0
30 | COC(=O)C(Cc1ccccc1)NC(=O)NC1CCN(c2ccnc(Nc3ccc(F)cc3)n2)C1 (stereo not shown) [GSK1379714] | 7 | 0 | 0 | 0 | 5 | 0 | 43 | 11 | 35 | 3
31 | COc1ccc(-c2coc3ccc(-c4nnc(C)o4)cc23)cc1 | 0 | 3 | 0 | 0 | 0 | 10 | 0 | 18 | 0 | 0
32 | Cc1ccc(NC(=O)Nc2ccccc2F)cc1-c1ccc(C(=O)Nc2ccncc2)cc1 [GSK1398477] | 7 | 23 | 0 | 8 | 12 | 21 | 0 | 0 | 27 | 25
33 | Cn1cncc1C(=O)NC1CCN(c2ccnc(Nc3ccc(F)cc3)n2)C1 (stereo not shown) [GSK1379717] | 0 | 12 | 0 | 9 | 10 | 3 | 0 | 23 | 8 | 0
34 | Cc1ccc(NC(=O)Nc2ccc(Cl)c(C(F)(F)F)c2)cc1-c1ccc(C(=O)Nc2ccncc2)cc1 [GSK1398470] | 2 | 16 | 15 | 14 | 0 | 0 | 0 | 0 | 8 | 17
